Screening data deposited in PubChem BioAssay by National Center for Advancing Translational Sciences (NCATS).
DT40 TDP1 no CPT: qHTS for Inhibitors of human tyrosyl-DNA phosphodiesterase 1 (TDP1): qHTS in cells in absence of CPT. Potency, µM (highest dose often 46.2 µM), without a hit: at the top dose activity change, negative = growth inhibition, most hits filed as inhibitors. DT40 Tdp1-/- hTDP1 cells, no CPT, ATP luminescence, 48 h. 15% of 420,000 active; also: nearly all actives have a fitted effect of over 55% in size
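Growth kinetics read by CellTiter-Glo luminescence after ≥48 hr at 37 °C. Cells: DT40 Tdp1-/- stably carrying human TDP1, 400 per well, compound exposure in the absence of CPT (DMSO vehicle).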
ELG1 repair inh: qHTS screen for small molecules that inhibit ELG1-dependent DNA repair in human embryonic kidney (HEK293T) cells expressing luciferase-tagged ELG1; Potency, µM (titrated, usually from 46.1 µM), for inactives: top-dose activity change, negative = inhibition, most hits filed as inhibitors; AID 504467, 2011; HEK293T ELG1-luciferase reporter, luminescence, 16 h; DNA damage induced by 5-fluorouridine; 2.3% of 330,000 active; also: nearly all actives have a fitted effect of over 55% in size
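Reporter activity after DNA damage by 5-fluorouridine is monitored. Compound-treated cells incubate 16 hr at 37 °C, then ONE-Glo is added for 30 min before luminescence reading.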
VP16 counter: VP16 counterscreen qHTS for inhibitors of ROR gamma transcriptional activity; Drosophila S2 Gal4-VP16 UAS-luciferase, luminescence, 20 h; Potency, µM (titrated, usually from 53.6 µM), for the others: at the highest dose activity, negative = inhibition, hits mostly inhibitors; 3.5% of 310,000 active;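 also: Gal4-VP16 expression switched on by copper sulfate through the metallothionein promoter; nearly all actives have a fitted effect of over 50% in size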
12-LOX inh: Primary qHTS assay for inhibitors of human arachidonate 12S-lipoxygenase (ALOX12): Round 2; Polyunsaturated fatty acid lipoxygenase ALOX12 (Homo sapiens), P18054; purified 12hLO, xylenol orange hydroperoxide absorbance; Potency, µM (doses to about 108 µM), without a hit: at the highest dose activity change, negative = inhibition, actives largely listed as inhibitors; 1.1% of 580,000 active; AID 1671190, 2021
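Purified human 12hLO (150 nM final) in 25 mM Hepes, 0.01% Triton X-100, pH 7.0 was preincubated 15 min at room temperature with compound. Then 40 uM arachidonic acid was added, 30 min. Hydroperoxide was read by Fe-XO absorbance ratio 573/405 nm.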
RORgamma inh: qHTS for inhibitors of ROR gamma transcriptional activity; Nuclear receptor ROR-gamma (Mus musculus), P51450; Drosophila S2 Gal4-RORgamma UAS-luciferase reporter, 20 h; Potency, µM (titrated, usually from 53.6 µM), for inactives: top-dose activity change, negative = inhibition, most hits filed as inhibitors; 5.4% of 310,000 active; AID 2551, 2010; also: nearly all actives have a fitted effect of over 60% in size
Target sequence (P51450 whole entry, looked up, the tested form may be a part): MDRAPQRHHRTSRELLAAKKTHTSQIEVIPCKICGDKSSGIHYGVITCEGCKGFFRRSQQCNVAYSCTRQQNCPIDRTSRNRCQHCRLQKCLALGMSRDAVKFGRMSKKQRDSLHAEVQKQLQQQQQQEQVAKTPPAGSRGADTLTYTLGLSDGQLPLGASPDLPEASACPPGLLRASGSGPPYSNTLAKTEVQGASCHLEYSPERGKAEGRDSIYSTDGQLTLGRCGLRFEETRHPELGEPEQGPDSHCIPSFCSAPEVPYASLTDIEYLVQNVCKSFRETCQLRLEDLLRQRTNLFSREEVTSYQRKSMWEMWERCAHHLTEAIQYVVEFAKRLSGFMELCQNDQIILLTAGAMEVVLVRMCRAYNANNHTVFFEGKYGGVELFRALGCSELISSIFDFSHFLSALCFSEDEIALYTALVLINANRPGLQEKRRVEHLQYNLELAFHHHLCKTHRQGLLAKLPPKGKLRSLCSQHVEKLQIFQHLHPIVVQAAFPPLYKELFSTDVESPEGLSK
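ROR gamma transcriptional activity was tracked as Gal4-UAS luciferase output in stably transfected Drosophila Schneider cells, with compound added 1 hr before 700 uM copper sulfate induction and a 20 hr ambient-temperature incubation.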
TDP1 cell CPT: qHTS for Inhibitors of human tyrosyl-DNA phosphodiesterase 1 (TDP1): qHTS in cells in presence of CPT. Potency, µM (highest dose often 46.2 µM), for the others: at the highest dose activity change, negative = growth inhibition, usual class: inhibitors. chicken DT40 Tdp1-/-;hTDP1 cells + 20 nM CPT, ATP luminescence, 48 h. AID 686979, 2013. 12% of 420,000 active; also: nearly all actives have a fitted effect of over 55% in size
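Cell growth measured by CellTiter-Glo luminescence after a minimum 48 h, 37 C compound exposure with 20 nM CPT in Tdp1-knockout DT40 cells stably expressing hTDP1, seeded 400/well; qHTS titration format.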
Starred values were filed as active, the others as inactive; ? = inconclusive; / = no result given; ! = not active in a repeat; [ ] = another dose, or the depositor's remark. This is a sample that favours compounds with a hit; in the whole collection about 15% have one here. Calls follow the shape of the dose curve; as a rule, active = well fitted curve in the direction sought with a large enough effect; inconclusive = small, poorly fitted or top-dose-only effect, or another doubt; inactive = no such curve, though single readings can be large; an effect the other way counts as inactive or inconclusive. % is scaled to controls: 0 for no effect and ±100 for the full control effect; potency is read from the fitted curve at half-maximal effect.

SMILES	DT40 TDP1 no CPT	ELG1 repair inh	VP16 counter	12-LOX inh	RORgamma inh	TDP1 cell CPT
O=C(c1cccc(Cl)c1)C1CCCN(Cc2ccon2)C1 (stereo unspecified)	?	0.58µM*	-22%	-5%	3%	?
COc1ccc(NC(=O)c2ccc(NC(=O)c3nc4nccc(C)n4n3)cc2)cc1	-6%	?	/	1%	/	0%
Cc1cc(N(CCCl)CCCl)ccc1C=Cc1ccncn1	4.6µM*	/	/	5%	/	2.6µM*
Fc1cccc(CNCCc2c[nH]c3ccccc23)c1	?	-2%	2%	0%	-10%	?
CN(C)Cc1cn(C[C@H]2CC3CCN2C[C@@H]3C(=O)NCc2ccc3c(c2)OCO3)nn1 (stereo partly specified)	/	/	/	0%[176 µM]	/	/
O=c1c2ccccc2nc(/C=C/c2ccccc2)n1-c1ccccc1O	23µM*	?	-4%	0%	27%	-11%
CCC(c1nnnn1C1CCCC1)N1CCC2(CC1)C(=O)NCN2c1ccccc1 (stereo unspecified)	-24%	/	/	-9%	/	?
Cc1ccc(/C(CSc2nccn2-c2ncc(C(F)(F)F)cc2Cl)=N\O)cc1	18µM*	-5%	?	?	?	?
COc1ccc(CNC[C@H]2C[C@@H]3CCN2C[C@@H]3c2cc(-c3ccc4ccccc4c3)nn2C)cc1	/	/	/	127%	/	/
O=C(NCC1=C(c2ccc3ccccc3c2)C[C@@H]2CC[C@H]1N2Cc1ccco1)c1ccc([N+](=O)[O-])cc1	16µM*	/	/	?	/	?
COc1cc(CN2CCc3nc(N4CCN(c5ncccn5)CC4)ncc3C2)cc(OC)c1OC	8.2µM*	/	/	?	/	8.2µM*
Cc1ccc2oc(-c3ccc(Cl)cc3)c(O)c(=O)c2c1	16µM*	/	/	-15%	/	21µM*
C/C=C(\C)C(=O)OC1C(C)=C2C(C1OC(=O)CCCCC)C(C)(OC(C)=O)CC(OC(=O)CCC)C1(O)C2OC(=O)C1(C)O (stereo unspecified)	/	?	18µM*	/	?	/
CC(C)NC(=O)C(C)Cl (stereo unspecified)	/	/	/	-29%	/	/
CC1OC(OC2C(O)CC(OC3C(O)CC(OC4CCC5(C)C(CCC6C5CCC5(C)C(C7=CC(=O)OC7)C(O)CC65O)C4)OC3C)OC2C)CC(O)C1O (stereo unspecified)	0.82µM*	/	/	3%	/	1.5µM*
Cc1ccc(-n2c(=S)[nH]c3ccccc3c2=O)cc1C	?	/	/	-3%	/	-17%
Oc1ccc(CCNCc2cc3c(cc2Br)OCO3)cc1	29µM*	/	/	-3%	/	?
Cn1cccc1/C=C1/C(=O)NC(=O)N(Cc2ccccc2)C1=O	2.3µM*	12%	4%	-20%	-13%	4.6µM*
CC1=CC(O)C(O)C2(C)C1CC1OC(=O)C(O)C3C(C)C(O)C4(O)OCC13C42 (stereo unspecified)	-20%	/	/	22%	/	-23%
COC1CN(c2cccc(F)c2)C12CCNCC2 (stereo unspecified)	/	/	/	32%	/	/
COC(=O)C1=C(c2cc3ccccc3o2)C[C@@H]2CC[C@H]1N2C	-19%	20%	/	-7%	/	-20%
Cn1cccc1/C=C1/C(=O)NC(=S)N(Cc2ccc(F)cc2)C1=O	2.6µM*	-1%	-16%	10µM*	-11%	3.7µM*
COC(=O)C1=C(c2ccc(C(C)=O)cc2)C[C@@H]2CC[C@H]1N2C(=O)N1CCOCC1	?	25%	/	-11%	/	-22%
